# Inconclusive results are not listed. Calls of active or inactive are those of the source. Unless noted, the call rests on the fitted dose curve; in most records, active means well fitted inhibition curve with a large enough effect; inconclusive means small, poorly fitted or top-dose-only effect; inactive means flat fitted curve, though single readings scatter.
# Legend:
# [1] = qHTS for identification of novel therapeutic agents for treatment of microphthalmiaassociated transcription factor (MiT) renal cell carcinoma (RCC) (AID 1963991; calls by dose curve; further: potency means the concentration at half of the fitted maximal effect); settings: CellTiter-Glo, 48 h; for z-score: stronger effect = lower value
# In short: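 Three TFE3-fusion RCC lines (UOK109, UOK124, UOK145), 500 cells/well in complete medium, were treated with MIPE 4.0 compounds for 48 hours at 37 C. Viability was by CellTiter-Glo luminescence, normalized to DMSO (100%) and empty wells (0%); curves fitted over 11 concentrations.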
# [2] = qHTS drug screen for cell cycle checkpoint inhibitors in PARPi-resistant BRCA-mutant ovarian cancer cell lines. (AID 1963452; calls by dose curve); settings: PEO1/OlaR viability, CellTiter-Glo luminescence, 96 h, stronger effect = lower value
# In short: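 PEO1, PEO4 and PEO1/OlaR ovarian cancer cells, 600 per well, exposed 96 h at 37C to a dilution series. Viability read by CellTiter-Glo luminescence, normalized to DMSO and empty wells; activity summarized as Z-AUC.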
# [3] = qHTS profiling for inhibitors of Plasmodium falciparum proliferation (AID 504749); further: nearly all actives have a fitted effect of over 60% in size; further: potency means the concentration at half of the fitted maximal effect;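 on activity, negative = inhibition: 0% = DMSO vehicle and full inhibition = artemisinin control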; settings: P. falciparum in erythrocytes, SYBR Green DNA, 72 h, at 28.7 µM (top of the series)
# In short: (§1)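 Three-day growth assay of blood-stage parasites in erythrocytes (0.3% parasitemia, 2.5% hematocrit) at 37 C, 5% CO2, quantified by SYBR Green DNA staining after overnight detergent lysis.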
# [4] = system: 3D7; assay: as above; settings: P. falciparum in erythrocytes, SYBR Green DNA, 72 h; series mostly up to 28.7 µM
# In short: as §1
# [5] = system: 7G8; assay: as above; settings: P. falciparum in erythrocytes, SYBR Green DNA, 72 h; series mostly up to 28.7 µM
# In short: as §1
# [6] = system: AA1029; assay: as above; settings: P. falciparum in erythrocytes, SYBR Green DNA, 72 h; series mostly up to 28.7 µM
# In short: as §1
# [7] = system: AS120; assay: as above; settings: P. falciparum in erythrocytes, SYBR Green DNA, 72 h; series mostly up to 28.7 µM
# In short: as §1
# [8] = system: ATS189; assay: as above; settings: P. falciparum in erythrocytes, SYBR Green DNA, 72 h; series mostly up to 28.7 µM
# In short: as §1
# [9] = system: ATS95; assay: as above; settings: P. falciparum in erythrocytes, SYBR Green DNA, 72 h; series mostly up to 28.7 µM
# In short: as §1
# [10] = system: C2A; assay: as above; settings: P. falciparum in erythrocytes, SYBR Green DNA, 72 h; series mostly up to 28.7 µM
# In short: as §1
# [11] = TFE3-RCC UOK109 viability, measured here: UOK109 Z-AUC
# [12] = TFE3-RCC viability, measured here: UOK124 Z-AUC
# [13] = TFE3-RCC viability, measured here: UOK145 Z-AUC
# [14] = measured here: PEO1 parental Z-AUC
structure (smiles),measurement,setting,value
CC(O)=C(C#N)C(=O)Nc1cc(Br)ccc1Br,z-score,[1]; [11],0.277
same,z-score,[1]; [12],0.279
same,z-score,[1]; [13],0.63
CCN1C[C@]2(OC(=O)c3ccccc3NC(C)=O)CC[C@H](OC)[C@@]34[C@H]5CC6[C@@H](OC)C[C@](O)(C(C[C@@H]23)[C@@H]14)[C@@]5(O)[C@@H]6OC,Z-AUC,[2],0.577 (inactive)
same,Z-AUC,[2]; [14],1.09
same,Z-AUC,[2]; measured here: PEO4 Z-AUC,1.24
same,z-score,[1]; [11],0.543
same,z-score,[1]; [12],0.783
same,z-score,[1]; [13],0.781
c1cc2c(cc1[C@H]1OC[C@H]3[C@H]1CO[C@H]3c1ccc3c(c1)OCO3)OCO2,z-score,[1]; [11],0.442
same,z-score,[1]; [12],0.255
same,z-score,[1]; [13],0.142
Cc1ccccc1-n1c(Cn2ncc3c(N)ncnc32)nc2cccc(C)c2c1=O,Z-AUC,[2],-0.794 (inactive)
same,Z-AUC,[2]; [14],-0.62
same,Z-AUC,[2]; measured here: PEO4 Z-AUC,-0.742
same,Potency,[1]; TFE3-RCC UOK109 viability,0.0526 µM (active)
same,z-score,[1]; [11],-1.3
same,z-score,[1]; [12],-1.03
same,z-score,[1]; [13],-1.02
CCCC[N+]1(C)[C@H]2CC(OC(=O)[C@H](CO)c3ccccc3)C[C@H]1[C@H]1O[C@H]12 (some centres not stated),Z-AUC,[2],1.48 (inactive)
same,Z-AUC,[2]; [14],1.34
same,Z-AUC,[2]; measured here: PEO4 Z-AUC,1.36
same,z-score,[1]; [11],0.529
same,z-score,[1]; [12],0.336
same,z-score,[1]; [13],0.453
COc1cccc2c1[C@]13CCN(CC4CC4)[C@H](C2)[C@]1(OC)CCC(=O)C3,z-score,[1]; [11],0.6
same,z-score,[1]; [12],0.387
same,z-score,[1]; [13],0.213
C[C@]12CC[C@@H]3[C@@H](CCC4=CC(=O)CC[C@@H]43)[C@@H]1CC[C@@H]2OC(=O)CCc1ccccc1,Z-AUC,[2],-0.102 (inactive)
same,Z-AUC,[2]; [14],-0.728
same,Z-AUC,[2]; measured here: PEO4 Z-AUC,-0.686
same,z-score,[1]; [11],0.952
same,z-score,[1]; [12],0.605
same,z-score,[1]; [13],-2.12
O=C1C=CC[C@@H]2[C@H]3CCCN4CCC[C@@H](CN12)[C@@H]34,Z-AUC,[2],0.0265 (inactive)
same,Z-AUC,[2]; [14],1.52
same,Z-AUC,[2]; measured here: PEO4 Z-AUC,0.946
COC(=O)[C@@H](N)CCCN=C(N)N[N+](=O)[O-],Z-AUC,[2],-0.673 (inactive)
same,Z-AUC,[2]; [14],-0.429
same,Z-AUC,[2]; measured here: PEO4 Z-AUC,-0.589
same,z-score,[1]; [11],0.59
same,z-score,[1]; [12],0.788
same,z-score,[1]; [13],2.13
same,"activity, negative = inhibition",[3]; parasite line A,8.8% (inactive)
same,"activity, negative = inhibition",[3]; parasite line B,10.5% (inactive)
same,Potency,[4],inactive
same,Potency,[5],inactive
same,Potency,[6],inactive
same,Potency,[7],inactive
same,Potency,[8],inactive
same,Potency,[9],inactive
same,Potency,[10],inactive
C1=C2CCCN[C@H]2[C@@H]2C[C@H]1[C@@H]1CCCCN1C2,z-score,[1]; [11],-0.0816
same,z-score,[1]; [12],0.828
same,z-score,[1]; [13],0.304
C[C@]12COC(=O)C[C@@H]1CC[C@@H]1[C@H]2CC[C@@]2(C)[C@H]1CC[C@]2(C)O,z-score,[1]; [11],0.93
same,z-score,[1]; [12],0.76
same,z-score,[1]; [13],0.397
NC1=NC(=O)N2CC12 (configuration not stated),Z-AUC,[2],-1.19 (inactive)
same,Z-AUC,[2]; [14],-0.747
same,Z-AUC,[2]; measured here: PEO4 Z-AUC,-0.506
same,z-score,[1]; [11],0.952
same,z-score,[1]; [12],1.24
same,z-score,[1]; [13],1.15
same,Potency,[5],10 µM (active)
same,Potency,[8],inactive
same,Potency,[9],inactive

# Reference: PubChem BioAssay (NCATS)
